Our source for the sensor-assay potency score (higher = more potent) values is the OligoGym collection.
Further: reference of the scale not given here.

In the first assay the target is YWHAG. Nature of the assay: pooled miR-30 sensor sort-seq; sequence = guide strand. Particulars: shRNA.
Turning to TTCTAAGTCTGTCAGTCTGGGA, the sensor-assay potency score (higher = more potent) is -0.946.

As for AATACCAGCACAGCTAGCCTGA, the sensor-assay potency score (higher = more potent) is -0.754.

TTAAGTTTTCTTTTCATCTGAA came in with a sensor-assay potency score (higher = more potent) of 0.563.

Regarding TTCGCTGTAGGCCTTCTCGGAG, the sensor-assay potency score (higher = more potent) is -0.969.

In turn, TGAATCTACAGAACAGTCCAGA registered a sensor-assay potency score (higher = more potent) of 0.0332.

In the case of TTAATACTGTCAACTAATCAGA, the sensor-assay potency score (higher = more potent) is -0.755.

Turning to TTCAGGTAGAACACTTTGCTCT, the sensor-assay potency score (higher = more potent) was -0.452.

TAAACCATAAGGATGAATGAGA showed a sensor-assay potency score (higher = more potent) of -0.514.

TTTAAGTTTTCTTTTCATCTGA yielded a sensor-assay potency score (higher = more potent) of 0.297.

Another assay addresses YY1AP1. The assay is described as above. The following applies: shRNA.
On to TTTAACCTTCTCTACCTCCTTC, for which the sensor-assay potency score (higher = more potent) is 0.0131.

As for TAAAGTTAGCTTGAGGCTCAGC, the sensor-assay potency score (higher = more potent) is -0.69.

TGTTCTCTGACAATCCTTCTTG: the sensor-assay potency score (higher = more potent) is -0.0122.

The sequence TTTTTCTAGGCCTTGATCTGAG yielded a sensor-assay potency score (higher = more potent) of -0.00665.

The sequence TAGAAGGTACTTGTTGTCCTCA registered a sensor-assay potency score (higher = more potent) of 0.0643.

In turn, TTTGCTTCCTTTTCGTGTCGGA came in with a sensor-assay potency score (higher = more potent) of 0.308.

Regarding ATGAACTTCCTTACACTGGGGT, the sensor-assay potency score (higher = more potent) stood at 0.289.

TTAAGACATATCCTGGTGCTAC: the sensor-assay potency score (higher = more potent) was -0.46.

As for TGTCAAGAGCTGAACATGCTGC, the sensor-assay potency score (higher = more potent) was -0.313.

Regarding TTCCATCTTGACAACTTCCTCT, the sensor-assay potency score (higher = more potent) is 0.35.

The sequence TTCAAACAGATCTTCCATCAGC came in with a sensor-assay potency score (higher = more potent) of -0.176.

The sequence TTCCTCTGTAGCATCTTCAGGT displayed a sensor-assay potency score (higher = more potent) of 0.0483.

A further assay addresses YY2. The assay is described as above. Particulars: shRNA.
Sequence TTTGACCTGCATTTGCTTCTGC gave a sensor-assay potency score (higher = more potent) of 0.61.

For TACTGGACGCTTTCCGTCGGAA, the sensor-assay potency score (higher = more potent) is -1.27.

In turn, TTGACTGAGCGAACTTCCTGTT showed a sensor-assay potency score (higher = more potent) of -0.213.

For the sequence TAGCTGGTTGTCTGAGTCGCAA, the sensor-assay potency score (higher = more potent) is -1.47.

Regarding TTCTGCTCCCACTTCCTCGTGC, the sensor-assay potency score (higher = more potent) amounted to 0.239.

Take TTGAGCTCTCAAGAAAAGCTTT: the sensor-assay potency score (higher = more potent) is -0.69.

TTGTGTCTGCAACATAAGCATT had a sensor-assay potency score (higher = more potent) of -1.56.

In the case of TTTAGTAAATTCTGCCAGCTGT, the sensor-assay potency score (higher = more potent) was -0.34.

TGTCTGAGTCGCAATAGCCCAC: the sensor-assay potency score (higher = more potent) was -0.97.

Turning to TCGTCTTCAATGCTATCCGGGA, the sensor-assay potency score (higher = more potent) is -0.643.

TAGGGGACCACATAGTCACGGA yielded a sensor-assay potency score (higher = more potent) of -0.62.

In turn, TCAAGTACTCGGAATAATCAGG registered a sensor-assay potency score (higher = more potent) of -0.787.

The next assay deals with ZBTB24. The assay is described as above. The following applies: shRNA.
TTTAGCTGTCTGTTCTGGCTGA: the sensor-assay potency score (higher = more potent) worked out at 0.857.

TTAAATTCTGCAGTTGCTCTGG: the sensor-assay potency score (higher = more potent) was found to be 0.17.

Consider TTAGGGATAACAACCACTGGGG, for which the sensor-assay potency score (higher = more potent) was -0.555.

TTAAGTTTGACGGATCTCCAAA yielded a sensor-assay potency score (higher = more potent) of -1.

TTGCTGTATCGACTCTGGCTTG: the sensor-assay potency score (higher = more potent) was -0.983.

Consider TTGGTGGTCAGAGCCTTGCTGC, for which the sensor-assay potency score (higher = more potent) was -1.29.

For TTAAGAACTGAGCAGTAGCCAG, the sensor-assay potency score (higher = more potent) is -1.12.
